Assay results published in PubChem BioAssay AID1850 (Southern Research Specialized Biocontainment Screening …, 2009).
In all, about 310,000 compounds went through this assay and about 1,000 (0.32%) were called active. Not all results are given here. Results with a measured potency or affinity are listed apart. A number with no mark means an inactive call. The rule behind the calls is not given here.

test: PhoP regulon inhibitors, Salmonella typhi PhoP promoter GFP reporter, confirmatory (AID 1850); details: fluorescence, 4 h, at 50 µM, hits give high values;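 note: 0% = induced wells with vehicle and 100% = uninduced wells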

Q: Which inhibition does the source give for `Cc1ccc(SCC(=O)OCC(=O)NCCC2=CCCCC2)cc1` here?
A: 9.93%

Q: Which inhibition does the source give for `O=C(O)CNC(=O)C1COc2ccccc2O1` (stereo not drawn) here?
A: 8.95%

Q: For `COCCCn1c(C23CC4CC(CC(C4)C2)C3)n[nH]c1=S`, which inhibition is on record?
A: -6.32%

Q: With `Fc1ccc(CCNCc2ccc(Br)cc2)cc1` as the compound, how does the inhibition read?
A: -3.63%

Q: For `C1N2CN3CN1CN(C2)C3`, which inhibition is on record?
A: -6.24%

Q: Which inhibition does the source give for `O=C(CSc1nnnn1C1CCCC1)N1CCCc2ccccc21` here?
A: 11.7%

Q: Which inhibition does the source give for `COc1ccccc1OCCC(=O)OCC(=O)c1[nH]c(C)c(C(C)=O)c1C` here?
A: 10.1%

Q: Which inhibition does the source give for `O=C(NCN1CCN(c2ccccc2F)CC1)c1ccccc1` here?
A: 0.63%

Q: For `C/C(=N\NC(=O)C1CC1)c1ccc(Cl)c(Cl)c1`, which inhibition is on record?
A: 5.7%

Q: For `C[n+]1cccc2c(Br)ccc([O-])c21`, which inhibition is on record?
A: 4.86%

Q: With `NCC(=O)c1cccc2ccc[n+]([O-])c12` as the compound, how does the inhibition read?
A: -7.72%

Q: Which inhibition does the source give for `O=C(CSc1n[nH]c(=O)[nH]c1=O)c1ccccc1[N+](=O)[O-]` here?
A: -3.6%

Q: With `CCN(Cc1cc2ccccc2[nH]c1=O)C(=O)c1cccnc1` as the compound, how does the inhibition read?
A: 1.33%

Q: Which inhibition does the source give for `COc1ccc(C2(CNC(=O)/C=C\c3ccco3)CCCC2)cc1OC` here?
A: -2.04%

Q: For `COC(=O)c1ccccc1NC(=S)NC(=O)COc1ccccc1`, which inhibition is on record?
A: 10.9%

Q: Which inhibition does the source give for `CC(C)(C)c1ccc(C(=O)NC(=S)NNC(=O)COc2ccccc2)cc1` here?
A: -4.42%

Q: Which inhibition does the source give for `O=C(COc1ccccc1)NNC(=S)NC(=O)c1ccccc1` here?
A: 12.9%

Q: For `Cc1ccccc1C(=O)NNC(=S)NC(=O)c1ccccc1`, which inhibition is on record?
A: -2%

Q: Which inhibition does the source give for `CCc1ccc(NC(=S)Nn2cnnc2)cc1` here?
A: 3.78%

Q: For `CCn1cc(C(=O)c2ccccc2)c2ccccc21`, which inhibition is on record?
A: -2.86%

Q: For `COc1ccc(/C=C/C(=O)Nc2ccc(-c3nnc4n3CCCCC4)cc2)c(OC)c1`, which inhibition is on record?
A: 5.23%

Q: With `CC(=O)OC(C(=O)NCc1ccco1)c1ccncc1` (stereo not drawn) as the compound, how does the inhibition read?
A: -8.42%

Q: For `Cc1c(CCOC(=O)CC23CC4CC(CC(C4)C2)C3)sc[n+]1CC(=O)c1ccc(Br)cc1`, which inhibition is on record?
A: -0.11%

Q: With `Cc1c(CCOC(=O)c2ccccc2)sc[n+]1CC(=O)c1ccc(Br)cc1` as the compound, how does the inhibition read?
A: -8.05%

Q: For `O=C(Nc1nc(-c2cccc([N+](=O)[O-])c2)cs1)c1cccc([N+](=O)[O-])c1C(=O)O`, which inhibition is on record?
A: 5.24%

Q: For `O=C(NC1CCCCCCC1)C1CCN(S(=O)(=O)N2CCCC2)CC1`, which inhibition is on record?
A: 11%

Q: With `O=C(CSc1nc2ccccc2[nH]1)Nc1ccccc1F` as the compound, how does the inhibition read?
A: -4.68%

Q: For `O=C(CSc1nc2ccccc2[nH]1)Nc1ccc(F)cc1`, which inhibition is on record?
A: 0.68%
